The text below walks through data of PubChem BioAssay (NCI).

Experiment [1] in a line: NCI Yeast Anticancer Drug Screen. Data for the rad50 strain (AID 155).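 Further: 0% = growth of vehicle-only cultures of the same strain.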 Particulars: S. cerevisiae rad50 strain growth inhibition, stronger effect = higher value. Put shortly:
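Genetically altered yeast (DNA repair pathway); compound treatment; growth inhibition vs vehicle ctrl.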

Experiment [2] in a line: NCI Yeast Anticancer Drug Screen. Data for the mec2-1 strain (AID 157). Particulars: S. cerevisiae mec2-1 strain, stronger effect = higher value. Put shortly:
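Cells of the genetically defined mec2-1 yeast strain are incubated with test compound. Inhibition of growth is calculated against vehicle-treated controls.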

A short description of experiment [3]: NCI Yeast Anticancer Drug Screen. Data for the sgs1 mgt1 strain (AID 161).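 Further: 0% = growth of cultures given vehicle only.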 Particulars: S. cerevisiae sgs1 mgt1 strain, stronger effect = higher value. In a few lines:
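Inhibition of yeast growth, normalised to vehicle-treated controls, is reported for a strain bearing genetic alterations in DNA damage repair.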

Experiment [4] can be described thus: NCI Yeast Anticancer Drug Screen. Data for the cln2 rad14 strain (AID 165).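 Further: 0% = growth equal to vehicle treated cultures.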 Particulars: S. cerevisiae cln2 rad14 strain, stronger effect = higher value. Put shortly: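 The screen exposed genetically defined yeast (cln2 rad14) to test compounds and scored growth inhibition relative to vehicle-treated controls.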
The nature of experiment [5]: NCI Yeast Anticancer Drug Screen. Data for the bub3 strain (AID 167). The settings on record: S. cerevisiae bub3 mutant strain, stronger effect = higher value. In a few lines: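 Yeast carrying a defined mutation is treated with each compound, and growth is compared with that of vehicle-exposed cells to give inhibition.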
Experiment [6] is described as follows: NCI Yeast Anticancer Drug Screen. Data for the mlh1 rad18 strain (AID 175). Particulars: S. cerevisiae mlh1 rad18 strain growth inhibition, stronger effect = higher value. In a few lines: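 Compound-treated yeast growth, normalised to vehicle controls. Strain bears defined DNA repair mutations.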
Setting [7] is: at 5.0 µM (retest, dose inferred, filed as 0.5).
[8] abbreviates: at 50.0 µM (retest, dose inferred, filed as 5.0).

Compounds without any hit were thinned out: in the full panel of roughly 79,000, 15% have a hit. Values without a mark were called inactive. The source made the active and inactive calls. No stated cut-off is given here; in the data, active means growth inhibition above about 70%; inactive means the rest.

Take `CN(C)CCCN1c2ccc3ccccc3c2Sc2cccc(Cl)c21`: the growth inhibition in experiment [1] (setting [7]) was 7%; in experiment [1] (setting [8]), 99% (active); in experiment [1] (at 50.0 µM), 98.3% (active); in experiment [2] (setting [7]) it was 19%; in experiment [2] (setting [8]), 99% (active); in experiment [2] (at 50.0 µM), 97.3% (active). Besides, the growth inhibition in experiment [3] (setting [7]) was -1%; in experiment [3] (setting [8]) it was 99% (active); in experiment [3] (at 50.0 µM) it was 97.9% (active); in experiment [4] (setting [7]) it was 2%; in experiment [4] (setting [8]), 99% (active); in experiment [4] (at 50.0 µM), 96% (active). The growth inhibition in experiment [5] (setting [7]) is 17%; in experiment [5] (setting [8]), 99% (active); in experiment [5] (at 50.0 µM) it was 8.95%; in experiment [6] (setting [7]), 25%; in experiment [6] (setting [8]) it was 99% (active); in experiment [6] (at 50.0 µM), 98.2% (active).

For `Nc1ccc(S(=O)(=O)Nc2cc(Cl)cc(Cl)c2)cc1`, the growth inhibition in experiment [1] (setting [7]) was -4%; in experiment [1] (setting [8]), 92% (active); in experiment [1] (at 50.0 µM), 99.5% (active); in experiment [2] (setting [7]) it was -4%; in experiment [2] (setting [8]) it was 100% (active); in experiment [2] (at 50.0 µM), 97.2% (active). Besides, the growth inhibition was -4% in experiment [3] (setting [7]); 99% (active) in experiment [3] (setting [8]); 99.3% (active) in experiment [3] (at 50.0 µM); -15% in experiment [4] (setting [7]); 99% (active) in experiment [4] (setting [8]); 97.3% (active) in experiment [4] (at 50.0 µM). The growth inhibition in experiment [5] (setting [7]) is 3%; in experiment [5] (setting [8]), 99% (active); in experiment [5] (at 50.0 µM), 99.2% (active); in experiment [6] (setting [7]), 1%; in experiment [6] (setting [8]), 99% (active); in experiment [6] (at 50.0 µM), 98.2% (active).

On to `O=C(c1ccccc1)c1ccc2cccc(O)c2n1`, for which the growth inhibition in experiment [1] (setting [7]) is 19%; in experiment [1] (setting [8]), 63%; in experiment [1] (at 50.0 µM), 88.8% (active); in experiment [2] (setting [7]), -18%; in experiment [2] (setting [8]), 31%; in experiment [2] (at 50.0 µM), 91.5% (active). For the same molecule, the growth inhibition in experiment [3] (setting [7]) is -11%; in experiment [3] (setting [8]), 55%; in experiment [3] (at 50.0 µM), 90.8% (active); in experiment [4] (setting [7]), 5%; in experiment [4] (setting [8]), 34%; in experiment [4] (at 50.0 µM), 88.8% (active). The growth inhibition in experiment [5] (setting [7]) was -21%; in experiment [5] (setting [8]), 77% (active); in experiment [5] (at 50.0 µM) it was 91.7% (active); in experiment [6] (setting [7]) it was -19%; in experiment [6] (setting [8]), 77% (active); in experiment [6] (at 50.0 µM), 89.4% (active).

As to `O=C(Cc1ccccc1)c1ccccc1C(=O)NNc1ccccc1`, the growth inhibition in experiment [1] (setting [7]) was 7%; in experiment [1] (setting [8]), 18%; in experiment [1] (at 50.0 µM), 49%; in experiment [2] (setting [7]) it was -5%; in experiment [2] (setting [8]), 6%; in experiment [2] (at 50.0 µM) it was -6.4%. In addition, the growth inhibition in experiment [3] (setting [7]) was -4%; in experiment [3] (setting [8]), -2%; in experiment [3] (at 50.0 µM), -8%; in experiment [4] (setting [7]) it was 4%; in experiment [4] (setting [8]), 61%; in experiment [4] (at 50.0 µM), -51.9%. Moreover, the growth inhibition in experiment [5] (setting [7]) is 43%; in experiment [5] (setting [8]), 96% (active); in experiment [5] (at 50.0 µM), 26.2%; in experiment [6] (setting [7]), 5%; in experiment [6] (setting [8]) it was 22%; in experiment [6] (at 50.0 µM) it was -0.75%.

Take `Cc1ccc(N=C2SC(=S)N(CCC[N+](C)(C)C)C2=Nc2ccc(C)cc2)cc1`: the growth inhibition was -5% in experiment [1] (setting [7]); 99% (active) in experiment [1] (setting [8]); 99.2% (active) in experiment [1] (at 50.0 µM); -18% in experiment [2] (setting [7]); 100% (active) in experiment [2] (setting [8]); 99.5% (active) in experiment [2] (at 50.0 µM). The growth inhibition in experiment [3] (setting [7]) is -10%; in experiment [3] (setting [8]), 99% (active); in experiment [3] (at 50.0 µM), 99.5% (active); in experiment [4] (setting [7]), 12%; in experiment [4] (setting [8]), 99% (active); in experiment [4] (at 50.0 µM) it was 99.5% (active). For the same molecule, the growth inhibition in experiment [5] (setting [7]) was -4%; in experiment [5] (setting [8]) it was 99% (active); in experiment [5] (at 50.0 µM), 99.4% (active); in experiment [6] (setting [7]) it was 3%; in experiment [6] (setting [8]), 100% (active); in experiment [6] (at 50.0 µM), 99.4% (active).

For the molecule `CC(c1ccccc1)[P+](c1ccccc1)(c1ccccc1)c1ccccc1` (stereo not drawn), the growth inhibition in experiment [1] (setting [7]) was 5%; in experiment [1] (setting [8]), 97% (active); in experiment [1] (at 50.0 µM), 97.8% (active); in experiment [2] (setting [7]), 13%; in experiment [2] (setting [8]), 97% (active); in experiment [2] (at 50.0 µM), 97.5% (active). In addition, the growth inhibition in experiment [3] (setting [7]) is 11%; in experiment [3] (setting [8]), 98% (active); in experiment [3] (at 50.0 µM) it was 97.7% (active); in experiment [4] (setting [7]), -4%; in experiment [4] (setting [8]), 95% (active); in experiment [4] (at 50.0 µM), 96.8% (active). Further, the growth inhibition in experiment [5] (setting [7]) was 6%; in experiment [5] (setting [8]), 99% (active); in experiment [5] (at 50.0 µM), 96.1% (active); in experiment [6] (setting [7]), 16%; in experiment [6] (setting [8]), 97% (active); in experiment [6] (at 50.0 µM), 98% (active).
